15-hLO inh: inhibitors of human 15-lipoxygenase (ALOX15); actives 1.4% (n = 74,000); Potency, µM (doses to about 57.1 µM), for the others: at the highest dose activity change, negative = inhibition, actives largely listed as inhibitors; P16050; purified 15hLO-1, xylenol orange hydroperoxide absorbance; AID 887; also: potency is read from the fitted curve at half-maximal effect; % is scaled to controls: 0 for no effect and ±100 for the full control effect; nearly all actives have a fitted effect of over 55% in size
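Inhibition is scored from a chromogenic endpoint. After 15 min enzyme-compound contact, arachidonic acid (50 uM final) reacts 6 min with 40 nM 15hLO-1 at room temperature, then Fe-XO reagent is added for 30 min and absorbance ratio recorded.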
BRCT inh green: blocks human BRCA1 BRCT binding to phosphopeptide, green readout; BRCA1 BRCT-phosphopeptide binding, green fluorescence polarization; AID 875; P38398; Potency, µM (titrated, usually from 76.9 µM), without a hit: at the highest dose activity change, negative = inhibition, most hits filed as inhibitors; actives 0.05% (n = 75,000);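 also: potency is read from the fitted curve at half-maximal effect; plate controls were peptide without protein for full effect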
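Fluorescence polarization: His-tagged BRCT (~35 kDa BRCA1 C-terminus, 250 nM) bound to 100 nM fluorescein-labeled phosphorylated 10-aa BACH1 peptide, pH 7.3 phosphate buffer with DTT and Tween 20. Compounds incubated 12 min at room temperature; inhibition read as lowered polarization.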
BRCT inh red: disrupts BRCA1 BRCT binding to phosphoprotein, red fluorophore readout; BRCT-phosphopeptide binding, red fluorescence polarization; Potency, µM (highest dose often 76.9 µM), without a hit: at the highest dose activity change, negative = inhibition, most hits filed as inhibitors; actives 0.03% (n = 75,000); AID 892; also: % is scaled to controls: 0 for no effect and ±100 for the full control effect
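Rhodamine-labelled pBACH1 10-mer (100 nM) bound to BRCT domain (100 nM) at pH 7.3; compounds incubated 12 min room temperature, polarization read. Free peptide defines full inhibition; unlabelled decapeptide titrated as control.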
Casp7 inh: blocks human caspase-7 allosterically or competitively | actives 0.02% (n = 75,000) | P55210 | recombinant caspase-7, Ac-DEVD-AFC fluorescence rate | AID 889 | Potency, µM (highest dose often 57.5 µM), without a hit: at the highest dose activity change, negative = inhibition, actives largely listed as inhibitors; active = well fitted inhibition curve with a large enough effect in the main read-out, with a control signal flat, not every such curve was filed as active; inconclusive = small, poorly fitted or top-dose-only effect, or a change in a side signal; also: potency is read from the fitted curve at half-maximal effect; % of control where 0% means no effect
Caspase-1 inhib: allosteric or competitive inhibitors of human caspase-1; P29466; Caspase-1 enzyme, Ac-WEHD-AFC fluorogenic rate; Potency, µM (top dose mostly 57.5 µM), for the others: at the highest dose activity change, negative = inhibition, hits mostly inhibitors; actives 0.03% (n = 75,000); AID 900;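 also: potency is read from the fitted curve at half-maximal effect; plate controls were vehicle for no effect and no substrate for full effect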
USP2a inhib: USP2a (human) protease inhibition; O75604; USP2a enzymatic assay, qHTS inhibition; Potency, µM (series often up to 38.3 µM), for the others: at the highest dose activity change, negative = inhibition, actives largely listed as inhibitors; actives 0.1% (n = 60,000); AID 927; also: potency is read from the fitted curve at half-maximal effect; nearly all actives have a fitted effect of over 60% in size
Target sequence (O75604 whole entry, looked up): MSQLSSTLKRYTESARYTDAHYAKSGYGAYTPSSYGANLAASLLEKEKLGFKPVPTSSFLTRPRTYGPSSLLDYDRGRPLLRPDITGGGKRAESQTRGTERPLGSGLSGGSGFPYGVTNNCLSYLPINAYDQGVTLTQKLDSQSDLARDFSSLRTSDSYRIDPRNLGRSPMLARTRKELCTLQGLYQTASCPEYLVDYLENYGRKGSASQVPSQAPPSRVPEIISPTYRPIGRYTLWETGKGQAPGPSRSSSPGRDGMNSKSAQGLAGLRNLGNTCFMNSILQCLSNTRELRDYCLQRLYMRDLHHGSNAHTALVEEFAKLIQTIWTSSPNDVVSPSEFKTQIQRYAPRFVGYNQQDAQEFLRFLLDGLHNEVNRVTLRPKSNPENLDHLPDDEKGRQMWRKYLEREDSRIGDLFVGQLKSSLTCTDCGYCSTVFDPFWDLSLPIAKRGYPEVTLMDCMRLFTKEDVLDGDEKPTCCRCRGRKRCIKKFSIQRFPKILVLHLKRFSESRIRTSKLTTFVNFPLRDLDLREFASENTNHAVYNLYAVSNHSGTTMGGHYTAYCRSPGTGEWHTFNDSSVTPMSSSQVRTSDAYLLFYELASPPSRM
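USP2 core (20nM final) preincubated 30 min RT with compound, then Ub-PLA2 20nM and NBD C6-HPC 20uM final added; buffer 20mM Tris-HCl pH 8.0, 2mM CaCl2. Fluorescence Ex 460/Em 535 read at 0 and 2.5 h; normalized to NEM.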
Active calls of the source: *; ? = inconclusive; . = not tested or not shown; [ ] = dose if it differs, or a comment. Rows were chosen to be rich in hits. Some 1.5% of all compounds tested hit in one or more screens of this group. Unless noted, calls follow the shape of the dose curve; as a rule, active = well fitted curve in the direction sought with a large enough effect; inconclusive = small, poorly fitted or top-dose-only effect, or another doubt; inactive = no such curve, though single readings can be large; an effect the other way counts as inactive or inconclusive.

SMILES | 15-hLO inh | BRCT inh green | BRCT inh red | Casp7 inh | Caspase-1 inhib | USP2a inhib
COC(=O)[C@H](CCSC)NC(=O)C/C=C\[C@@H](C)CO | 6%[11.4 µM] | -2%[15.4 µM] | 2%[15.4 µM] | 1%[11.5 µM] | -4%[11.5 µM] | .
Cc1noc(C)c1-c1nc(Nc2ccc(F)cc2)c2ccccc2n1 | 16µM* | -6% | -1% | -14% | -2% | 58%
CC(=O)OCC1OC(C#CC(C)(C)C)C=CC1OC(C)=O (configuration not stated) | -6%[11.4 µM] | -1%[15.4 µM] | 1%[15.4 µM] | 0%[11.5 µM] | -2%[11.5 µM] | .
Cc1ccccc1C(=O)Nc1ccc(Cl)cn1 | ? | -2% | -2% | 0% | 1% | -1%
N#CC1=C(N)Oc2n[nH]c(-c3cccs3)c2C1c1cccnc1 (configuration not stated) | -22% | -6% | -1% | 0% | -2% | -2%
COc1ccc(C2CC(=O)N3CN(c4ccc(C)c(Cl)c4)CSC3=C2C#N)cc1OC (configuration not stated) | 3.2µM* | 0% | -1% | ? | 32µM* | .
Cc1nc2sc(C(=O)O)c(N)c2c2c1COC(C)(C)C2 | -28% | 0% | -2% | -4% | -4% | 7%
CN(C)c1ncc2nc(-c3ccc(F)cc3)c(=O)n(C[C@H]3CCCO3)c2n1 | -20% | -1% | 4% | ? | . | 13%
C=CCC1(O)C=CCC2C3C4C(OC(C)(C)C)C2C1C34 (configuration not stated) | 5%[11.4 µM] | 0%[15.4 µM] | -2%[15.4 µM] | 1%[11.5 µM] | 0%[11.5 µM] | .
O=C(O)CSc1ccc(N=C=S)cc1 | 3%[11.4 µM] | 1%[15.4 µM] | -1%[15.4 µM] | 0%[11.5 µM] | 1%[11.5 µM] | .
COc1ccc(OC)c(-c2ccccc2/C=N/NS(=O)(=O)c2ccc(C)cc2)c1 | 5%[11.4 µM] | -4%[15.4 µM] | 0%[15.4 µM] | -2%[11.5 µM] | 2%[11.5 µM] | .
CC(=O)C1=C(C)Nc2cc(C(F)(F)F)ccc2S1 | 13µM* | 3% | -3% | 1% | 0% | 7%
CCc1ccc(C2CC(=O)N3CN(c4ccccc4)CSC3=C2C#N)cc1 (configuration not stated) | 2.5µM* | 4% | -1% | ? | -16% | .
Cc1noc(C)c1-c1nc(Nc2ccncc2)c2ccccc2n1 | ? | 9% | -1% | -3% | -1% | -3%
c1ccc2c(c1)CCN(c1nc3cc4c(cc3s1)OCCO4)C2 | 4µM* | -4% | 0% | -28% | -3% | ?
CCSc1nnc(-c2ccc(Cl)cc2Cl)o1 | 3.2µM* | 0% | 0% | 0% | -2% | 0%[7.66 µM]
CCC1c2ccc(C)n2CCN1C(=O)Nc1ccccc1OC (configuration not stated) | 3.2µM* | -11% | -9% | -25% | ? | 22%
Cc1ccc(C(=O)c2cn[nH]c2-c2cc(Cl)ccc2O)cc1 | 20µM* | 1% | 0% | -1% | -1% | 34%
CN(C)c1ccc(-c2cncnc2Nc2ccc(F)cc2)cc1 | 2.5µM* | 0% | -1% | 1% | -4% | 39%
N#CC1=C(N)SC(N)=C(C#N)C1CCC1CCCCC1 | 16µM* | 90% | -1% | -12% | -9% | 194%
CC1CCN(Cc2c(C#N)c3ccccc3n2C)CC1 | 25µM* | -1% | -1% | -2% | -2% | -21%
Cc1noc(C)c1-c1nc(N(C)C)c2ccccc2n1 | 16µM* | 0% | 2% | -5% | -2% | -15%
COc1ccc(NC(=O)N2CC[C@@]3(CCCN(C(C)=O)C3)C2)cc1 | -11% | -4% | 0% | 1% | -3% | 10µM*
O=C1Nc2ccc(S(=O)(=O)N3CCCCCC3)c3cccc1c23 | 16µM* | -3% | -2% | ? | . | .
O=C(N/N=C1/C[C@@H](O)[C@@H](O)[C@@H]2[C@@H]3C(=O)N(C[C@@H]4CCCO4)C(=O)[C@H]3CC[C@H]12)OCc1ccccc1 | ? | -1%[15.4 µM] | 0%[15.4 µM] | -1%[11.5 µM] | 2%[11.5 µM] | .
SMILES | 15-hLO inh | BRCT inh green | BRCT inh red | Casp7 inh | Caspase-1 inhib | USP2a inhib
Cc1noc(C)c1-c1nc(NCc2cccs2)c2ccccc2n1 | 13µM* | -3% | 0% | -8% | -3% | 105%
CCOC(=O)c1sc2nc(-c3ccco3)c3c(c2c1N)CC(C)(C)OC3 | 16µM* | 1% | 0% | ? | . | 26%
COc1ccccc1C(=O)n1nc(-c2cccnc2)nc1N | -13% | -1% | -3% | -1% | 0% | .
CC(=O)C(C(C)=O)c1c(Cl)c(O)c(O)c2c(C(=O)c3ccccc3)coc12 | 2.5µM* | 0% | -2% | -9% | -6% | 63%[46.1 µM]
S=C(S)NCCCn1ccnc1 | -9%[11.4 µM] | -1%[15.4 µM] | -1%[15.4 µM] | -1%[11.5 µM] | 0%[11.5 µM] | .
Cc1ccc2c(CC(=O)OCc3csc(C)n3)coc2c1 | -12% | -1% | 0% | -1% | -1% | 10%
C=CCOC(=O)C(C(C)=O)C(NC(=O)OC)c1cccc(F)c1 (configuration not stated) | 6%[11.4 µM] | -3%[15.4 µM] | 1%[15.4 µM] | -1%[11.5 µM] | 0%[11.5 µM] | .
Cc1cc(N)c2ccccc2[n+]1CCCCCCCCCCCCCC[n+]1c(C)cc(N)c2ccccc21 | ? | 4% | 1% | -3% | 6% | 16µM*
C=CCn1c(N)c(C(=O)NCC2CCCO2)sc1=S (configuration not stated) | ? | 0% | 0% | 0% | 1% | 1%
O=C(C1CC(c2ccccc2O)=NO1)N1CCCC1 (configuration not stated) | 20µM* | -9% | -8% | 0% | 0% | 5%
CCCc1ncc(C(=O)c2ccc(OC)cc2)n1C | 10µM* | -1% | 0% | 1% | 1% | -1%
C/C(CCN1CCCc2nc(C)c(C)cc21)=N\O[C@@H](C)c1cn([C@H](CO)Cc2ccccc2)nn1 | 7%[11.4 µM] | 0%[15.4 µM] | 0%[15.4 µM] | -7%[11.5 µM] | -4%[11.5 µM] | .
CCOC(=O)NC1(Nc2ccc(Cl)cn2)Oc2ccccc2O1 | 25µM* | -3% | 1% | -2% | -5% | -4%
CC1CCC2C(=O)OC(CN=[N+]=[N-])CN2C1c1ccc(Br)cc1 (configuration not stated) | 5%[11.4 µM] | -1%[15.4 µM] | 0%[15.4 µM] | -2%[11.5 µM] | -3%[11.5 µM] | .
COc1ccc(CNc2ncncc2-c2ccc(N(C)C)cc2)c(OC)c1 | 20µM* | -1% | -1% | ? | . | 0%
COc1cc(C2C(C#N)=C(N)Oc3cc(O)ccc32)cc2c1OCO2 (configuration not stated) | 2% | -2% | -2% | -6% | 2% | .
O=S(=O)(NCCO)c1cccc2cccnc12 | 12% | -1% | 2% | -4% | -2% | .
CN1CSC2=C(C#N)C(c3cccc(OCc4ccccc4)c3)CC(=O)N2C1 (configuration not stated) | 5µM* | -2% | 1% | -12% | -4% | .
CO[C@H]1COC(=O)C/C=C\[C@H](C)[C@@H](OC)COC(=O)C/C=C\[C@@H]1C | 6%[11.4 µM] | 0%[15.4 µM] | 1%[15.4 µM] | -2%[11.5 µM] | 0%[11.5 µM] | .
Cc1ccc(C2NC(=O)c3c(sc4c3CCN(C)C4)N2)o1 (configuration not stated) | 3.2µM* | 8% | -3% | ? | . | 17%

High-throughput results deposited in PubChem by National Center for Advancing Translational Sciences (NCATS).
